According to PubChem BioAssay (NCATS):
Inconclusive results are not listed. Values without a mark were called inactive. Active and inactive are the calls of the source. The call rests on the fitted dose curve; in most records, active means well fitted activation curve with a large enough effect; inconclusive means small, poorly fitted or top-dose-only effect; inactive means no such curve, though single readings can be large or run the other way.
Potency means the concentration at half of the fitted maximal effect.

Each compound was assayed against Cellular tumor antigen p53 (Homo sapiens) (UniProt P04637) (assay: Primary qHTS for small molecule compounds that upregulate eGFP-tagged delta133p53alpha (in N-terminal) cells. (AID 2060322; further: nearly all actives have a fitted effect of over 75% in size;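 on activation: series mostly up to about 56 µM; 0% = DMSO vehicle and 100% = reference activator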)). Conditions: NCI-H358 eGFP-delta133p53alpha fluorescence, 24 h; activation: hits give high values.
Sequence of Cellular tumor antigen p53 (Homo sapiens) (P04637 whole entry, looked up): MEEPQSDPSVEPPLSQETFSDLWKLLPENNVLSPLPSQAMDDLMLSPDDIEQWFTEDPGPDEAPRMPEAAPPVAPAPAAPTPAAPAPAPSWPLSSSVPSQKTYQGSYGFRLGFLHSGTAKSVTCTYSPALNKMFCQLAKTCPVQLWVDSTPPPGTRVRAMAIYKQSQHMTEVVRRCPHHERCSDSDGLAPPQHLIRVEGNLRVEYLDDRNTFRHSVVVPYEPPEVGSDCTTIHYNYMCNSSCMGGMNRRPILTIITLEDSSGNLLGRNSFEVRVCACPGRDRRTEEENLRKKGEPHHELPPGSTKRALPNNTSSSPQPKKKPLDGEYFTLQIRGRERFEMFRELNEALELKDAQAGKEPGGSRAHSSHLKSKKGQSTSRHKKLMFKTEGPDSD
In short: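 NCI-H358 cells pre-induced 24 h with 10 ng/ml doxycycline to express N-terminal eGFP-delta133p53alpha, then dosed 24 h at 37C without doxycycline; fixed, Hoechst-stained, GFP intensity by laser scanning cytometry, normalized to DMSO (0%) and 57.5 uM 5-azacytidine (100%).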
`CC(C)(Oc1ccc(Cl)cc1)C(=O)O` gave an activation of -18.4%. Compound `COc1cc(C=O)ccc1O` has an activation of 5.02%. `COc1cc2c(NC3CCN(C)CC3)nc(N3CCCN(C)CC3)nc2cc1OCc1ccccc1` gave an activation of 30.2%. `CNCCc1ccccn1` was tested, and the activation was 5.02%. `O=C(O)Cc1ccc2c(c1)C(=O)c1ccccc1CO2` gave an activation of 7.34%. With `CC(=O)Oc1ccc(C(=C2CCCCC2)c2ccc(OC(C)=O)cc2)cc1` the activation was 9.6%. `CCCC(=O)OC[C@@H](OC(=O)CCC)[C@@H](OC(=O)CCC)[C@H](Cn1c2nc(=O)[nH]c(=O)c-2nc2cc(C)c(C)cc21)OC(=O)CCC` gave an activation of -33.3%. With `CN1C(C)(C)CCCC1(C)C` the activation was 0%. Work on `CC[C@@H](CO)NCCN[C@@H](CC)CO` yielded an activation of -10%. `C[N+]1(C)CCC(=C(c2ccccc2)c2ccccc2)CC1` gave an activation of 28.8%. `C[C@]12CC[C@H]3[C@@H](CCC4=CC(=O)CC[C@@]43C)[C@@H]1CC[C@@H]2C(=O)CO` gave an activation of -5.86%. With `O=C(O)c1ccccc1OP(=O)(O)O` the activation was -6.21%. For `O=c1c(-c2ccccc2)c1-c1ccccc1`, the Potency was 30.9 µM (active). With `CCn1cc(C(=O)O)c(=O)c2cnc(N3CCCC3)nc21` the activation was 3.95%. In the case of `Nc1c2ccccc2nc2ccccc12`, the activation is reported as -7.34%. With `Fc1ccc(C(c2ccc(F)cc2)N2CCNCC2)cc1` the activation was -8.47%. Compound `CC(C)(C)C(=O)OCOC(=O)C1N2C(=O)CC2S(=O)(=O)C1(C)C` (configuration not stated) has an activation of 3.95%.
